Bioassay records as filed in PubChem.
Most compounds without a hit are left out; they make up all but 8% or so of the library.
Marburg entry: blocks Marburg virus binding or cell entry; Marburg virus pseudotype entry/binding inhibition, cell-based; Potency, µM (titrated, usually from 49.2 µM), without a hit: top-dose activity change, negative = inhibition, most hits filed as inhibitors; 18,000 compounds, 6.5% hits; AID 720532
LASV entry inh: inhibitors of Lassa virus binding or entry into cells. Lassa virus pseudotyped entry inhibition, cell-based qHTS. Potency, µM (series often up to 49.2 µM), for the others: at the top dose activity change, negative = inhibition, usual class: inhibitors. 18,000 compounds, 4.1% hits. AID 720533
* = called active by the depositor; ? = inconclusive; . = no result given; ! = a repeat was not active; [ ] = remark or other dose. Calls follow the shape of the full dose curve; tested in HEK293 cells. % is scaled to controls: 0 for no effect and ±100 for the full control effect; potency is read from the fitted curve at half-maximal effect.

SMILES	Marburg entry	LASV entry inh
CC(=O)C1=C(C)N(Cc2ccccc2)C(=O)NC1c1cccc(F)c1 (configuration not stated)	-4.6%[8.59 µM]	-7.3%[8.59 µM]
C=CS(=O)(=O)O	22.4µM*	-13.8%
O[C@@H]1CO[C@@H](C=Cc2ccccc2)[C@H]1OCc1cccc(Br)c1	-5.3%[8.59 µM]	.
COC(=O)[C@@]1(C=C2c3ccccc3[C@@H](OC)[C@@H]2C)[C@@H]2Oc3ccccc3[C@@H]21	-0.2%[8.59 µM]	.
CCCCCCCCCCCCSCCOCCO	17.7%	-13.2%
O=C1C2=C(C(=O)c3ccccc31)[C@H]1O[C@](c3ccsc3)(Cc3ccccc31)O2	-7.7%[8.59 µM]	-7.7%[8.59 µM]
Cc1c(N)nc([C@H](CC(N)=O)NC[C@H](N)C(N)=O)nc1C(=O)N[C@H](C(=O)N[C@H](C)[C@@H](O)[C@H](C)C(=O)N[C@H](C(=O)NCCc1nc(-c2nc(C(=O)NCCCCN=C(N)N)cs2)cs1)[C@@H](C)O)[C@@H](O[C@@H]1O[C@@H](CO)[C@@H](O)[C@H](O)[C@@H]1O[C@H]1O[C@H](CO)[C@@H](O)[C@H](OC(N)=O)[C@@H]1O)c1cnc[nH]1	3.98µM*	3.16µM*
COC(=O)N[C@@H](C=Cc1ccccc1)C(C(=O)OC)=C(C)NCc1ccccc1	-22.2%[8.59 µM]	-11.6%[8.59 µM]
CCOC(=O)NN=C1C[C@@H](O)[C@@H](O)[C@@H]2[C@H]3C(=O)N(c4ccc(F)cc4F)C(=O)[C@@H]3CC[C@H]12	-21.5%[8.59 µM]	9.0%[8.59 µM]
Cc1cc2c(nc1C)CCCN2CC(O)CN1CCCc2nc(-c3ccc(Br)cc3)ccc21 (configuration not stated)	?	10.1%[8.59 µM]
COc1ccc2cc1Oc1ccc(cc1)C[C@H]1c3cc(c(OC)cc3CCN1C)Oc1c(OC)c(OC)cc3c1[C@@H](C2)N(C)CC3	2.24µM*	?
CC1=C[C@H](O)CC(C)(C)[C@H]1/C=C/C(C)=C/C=C/C(C)=C/C=C/C=C(C)/C=C/C=C(C)/C=C/C1=C(C)C[C@@H](O)CC1(C)C	18.1%	-0.1%
COC(=O)c1c(C(=O)OC)c2c3ccccc3cc(C3CC3)n2c1C(=O)OC	12.2%[8.59 µM]	1.8%[8.59 µM]
O=C(O)c1ccccc1Nc1ccc(CCc2ccc(Cl)c(Cl)c2)cc1	-27.5%	-23.1%
CN(Cc1ccco1)Cc1cc(-c2ccnc3cc(Cl)ccc23)ccc1O	-13.8%	-14.3%
O=C(C=Cc1ccccc1)Nc1cccc(C(=O)NCCc2ccccc2)c1	7.6%	-12.6%
Cc1cc2c(c(=O)o1)[C@H]1O[C@](c3ccsc3)(Cc3cc(C#N)ccc31)O2	?	-8.5%[8.59 µM]
O=C(Nc1ccc(Cl)c(Cl)c1)C1CC1	5.6%	-9.1%
COC(=O)C(C(=O)OC)[C@@H]1O[C@@]23COCC[C@]2(C)[C@@H]3c2ccccc21	17.1%[8.59 µM]	-9.4%[8.59 µM]
c1ccc(-c2nc(-c3cccc4ccccc34)c(Nc3ccc4ccccc4c3)o2)cc1	4.1%	0.7%
O=S1(=O)C=CCN1Cc1ccccc1	6.0%	38.2%
C=CC(C)(C)c1[nH]c2ccccc2c1C1=C(O)C(=O)C(c2c[nH]c3c(CC=C(C)C)cccc23)=C(O)C1=O	-7.2%	14.1µM*
COC(=O)N[C@@H](c1ccco1)[C@]1(C(=O)OC)CCCC1=O	?	-2.1%[8.59 µM]
CCCCCCCCCCCCCCCCCC[N+](C)(C)CCC[Si](OC)(OC)OC	4.5%	-16.1%
CCCN1CCC(Oc2cc(Nc3nc(Nc4cccc(F)c4C(N)=O)c4cc[nH]c4n3)c(OC)cc2Cl)CC1	9.96µM*	?
SMILES	Marburg entry	LASV entry inh
CC(=O)OC[C@H]1O[C@H](CC=NO[C@@H](C)CN2CCCc3nc(C)c(C)cc32)C=C[C@@H]1OC(C)=O	9.1%[8.59 µM]	-1.6%[8.59 µM]
COC(=O)C1(C(=O)OC)CC=CCc2ccccc2[C@H]1C[N+](=O)[O-]	3.3%[8.59 µM]	-7.8%[8.59 µM]
CCCN1CCCC(c2ccc(Nc3nc(Nc4cc(F)ccc4C(N)=O)c4cc[nH]c4n3)c(OC)c2)C1 (configuration not stated)	7.91µM*	?
c1ccc(CCNc2nc(-c3ccccc3)cs2)cc1	?	15.8µM*
CCc1ccc(OCc2ccccc2C(=O)Nc2ccc3nc(C)cc(N)c3c2)cc1	3.98µM*	7.08µM*
CO/C1=C\C(C)=C\[C@@H](C)[C@@H](O)[C@@H](C)C/C(C)=C/C=C\[C@H](OC)C([C@@H](C)[C@@H](O)[C@H](C)[C@@]2(O)C[C@@H](O)[C@H](C)C(C(C)C)O2)OC1=O (some centres not stated)	0.0146µM*	0.0231µM*
Cc1cc(N)c2ccccc2[n+]1CCCCCCCCCC[n+]1c(C)cc(N)c2ccccc21	?	28.2µM*
COC(=O)CC1OC1[C@H](C)[C@@H](OC)C(C)C (some centres not stated)	-14.5%[8.59 µM]	.
c1ccc(CCCN2CCN(CCOC(c3ccccc3)c3ccccc3)CC2)cc1	11.2µM*	28.2µM*
CCCCOC(=O)c1ccc(N)cc1	4.7%	?
C[C@@H](C1[C@@H](O)CC2C3C=CC4C[C@@H](O)CC[C@]4(C)[C@H]3CC[C@@]21C)[C@@H]1CCCCN1 (some centres not stated)	11.2µM*	5.5%
COC(=O)[C@H](Cc1ccccc1)N1C[C@@H](N2CCC[C@@H]2C)C[S+]1(=O)[O-]	20.4%	13.6%
Cc1c(-c2ccc(Cl)cc2)noc1C1CCN(CCc2ccccc2)CC1	?	0.0%
Oc1c(Cl)cc(Cl)c2cccnc12	12.6µM*	?
CN(C)Cc1ccccc1-c1ccc2ncnc(NCc3cccs3)c2c1	8.91µM*	-5.0%
C=CCC(C)(O)c1cccc(C(F)(F)F)c1 (configuration not stated)	3.3%	-10.2%
C=CC[C@@H]1C=C[C@H](ON=C[C@@H](N[S+](=O)([O-])c2ccc(C)cc2)[C@H](C)C=CCC(=O)OC)[C@H](CO)O1	-13.8%[8.59 µM]	-27.3%[8.59 µM]
COC(=O)C1=C(C)NC(C)=C(C(=O)OCCSc2ccccc2)C1C (configuration not stated)	?	12.6µM*
CCN1C(=NCCCCO)N[C@@H](CCc2ccccc2)[C@H](C(=O)OC)[C@H]1C	9.2%[8.59 µM]	-7.6%[8.59 µM]
Nc1ccn([C@@H]2O[C@H](CO)[C@@H](O)C2O)c(=O)n1 (some centres not stated)	5.01µM*	7.08µM*
CCCC(=O)O[C@]1(C(=O)COC(=O)CC)[C@@H](C)C[C@H]2[C@@H]3CCC4=CC(=O)C=C[C@]4(C)[C@@]3(F)[C@@H](O)C[C@@]21C	11.2µM*	?
CCc1nn2ncccc2c1-c1ccnc(NC2CC2)n1	-14.3%	.
COC(=O)CC=C[C@@H](C)[C@@H](C=NOC[C@@H](O)COCc1ccco1)OC	-14.0%[8.59 µM]	2.9%[8.59 µM]
COC(=O)[C@@H]1C[C@H](NC(=O)c2ccccn2)CN1Cc1cccc2ccccc12	1.1%	-2.3%
